Consider 51 compounds from PubChem BioAssay AID485353 (National Center for Advancing Translational Sciences (NCATS), 2010).

Molecules are shown by their SMILES. Out of some 330,000 compounds screened, about 610 (0.18%) were called active. Inconclusive results (about 2%) are left out. The full list was thinned out, with actives kept by preference. Values without a mark were called inactive. Calls come from the whole dose curve.
Potency is the fitted concentration of half-maximal effect.

This assay is described as follows: qHTS of Yeast-based Assay for SARS-CoV PLP. For activity, positive = growth rescue: 0% is about no effect. Note: nearly all actives have a fitted effect of over 55% in size. As to conditions: S. cerevisiae expressing SARS-CoV PLpro; Potency: growth rescue; series mostly up to 32.9 µM; activity, positive = growth rescue: at the top concentration. (In general: In qHTS, concentration-response curves come from the screen itself.)
Regarding `CN(c1ccc2nc3ccccc3c(=O)n2n1)C1CCCCC1`, the “activity, positive = growth rescue” value was -12.9%.

In the case of `Cc1ccc(NC(=O)COc2ccc(-n3ccnc3)cc2)cc1Cl`, the “activity, positive = growth rescue” value is -21.9%. On to `CCCCC(=O)N(c1ccc(OC)cc1)C1C=CS(=O)(=O)C1` (stereo unspecified), for which the “activity, positive = growth rescue” value is -1.73%. The same measure, in the same setting: next, `C=CCn1c(SCC(=O)NC)nnc1C12CC3CC(CC(C3)C1)C2`: -2.6%; `O=C(NC1CCN(S(=O)(=O)c2ccc(F)cc2)CC1)c1ccccc1`: 0.666%. Consider `Cc1ccc(/C=N/NC(=O)C2=NNC(c3ccccc3)(c3ccccc3)C2)c(O)c1`, for which the Potency is 3.55 µM (active). Turning to `CC1CN(S(=O)(=O)c2ccccc2)C(C)CN1S(=O)(=O)c1ccccc1` (stereo unspecified), the “activity, positive = growth rescue” value is 7.74%. On the same count and under the same terms, next, `CCC(C)NC(=O)C1CCCN(C(=O)NC2CCCCC2)C1` (stereo unspecified): 2.48%.

Take `Nc1nonc1-n1nnc(C(=O)N/N=C\c2ccncc2)c1CN1CCCCC1`: the “activity, positive = growth rescue” value is 1.85%. Turning to `CCc1ccccc1NC(=O)CN(C)S(=O)(=O)c1ccc2c(c1)c(=O)n(C)c(=O)n2C`, the “activity, positive = growth rescue” value is 7.46%. Same read-out and setting: next, `CCCCOc1ccc(NC(=O)[C@@H]2CCCN2C(=O)C2CCN(S(=O)(=O)c3ccc(C)cc3)CC2)cc1`: -8.3%; `CN(CC(=O)Nc1ccc(S(=O)(=O)N2CCCC2)cc1)Cc1ccc(Cl)c(Cl)c1`: -24.7%; `Cc1cc(C)c2nc3nc(C)cc(C)c3c(N)c2c1`: -3.61%. Consider `CC1CCC(NC(=O)CN(C)S(=O)(=O)c2ccc3c(c2)c(=O)n(C)c(=O)n3C)CC1` (stereo unspecified), for which the “activity, positive = growth rescue” value is -0.025%.

On to `CN(CC(=O)NCCN1CCOCC1)S(=O)(=O)c1ccc(F)cc1`, for which the “activity, positive = growth rescue” value was 3.57%. On to `O=C(NCCCn1ccnc1)C(=O)NCC1OCCN1S(=O)(=O)c1cc(F)ccc1F` (stereo unspecified), for which the “activity, positive = growth rescue” value was 0.943%. The same measure, in the same setting: next, `Cc1ccc(OCCC(=O)Nc2ccc(S(=O)(=O)Nc3nccs3)cc2)cc1`: 0.527%; `O=C(Nc1ccc(S(=O)(=O)N2CCCCC2)cc1)C1CC(=O)N(c2ccc(F)cc2)C1` (stereo unspecified): 0.241%. Still for that read-out and setting: next, `Cc1ccc(S(=O)Cc2ccc(C(=O)N3CCN(C4CCCCC4)CC3)o2)cc1` (stereo unspecified): 2.29%.

Turning to `O=C(CN1C(=O)/C(=C\c2ccc(C(F)(F)F)cc2)Sc2ccccc21)NCc1ccco1`, the Potency was 12.6 µM (active). With `Cc1ccc(-n2[nH]c(C)c(/C=N/NC(=O)c3cccc([N+](=O)[O-])c3)c2=O)cc1C`, the Potency was 1.26 µM (active).

Consider `CC(C)(Oc1ccc(Cl)cc1)C(=O)OCC(=O)NCCc1ccc(S(N)(=O)=O)cc1`, for which the “activity, positive = growth rescue” value is 2.28%. On to `O=C(Cn1cc(/C=N/NC(=O)c2cccc(C(F)(F)F)c2)c2ccccc21)Nc1ccc(F)cc1`, for which the “activity, positive = growth rescue” value is 1.14%. On the same count and under the same terms, under `O=c1c(Cl)c(NCc2ccc(F)cc2Cl)cnn1C12CC3CC(CC(C3)C1)C2` stands -19.4%; under `COc1ccc(NC(=O)C(=O)NCC(c2ccco2)N2CCc3ccccc3C2)cc1` (stereo unspecified), -16.8%. For `COc1ccc(NC(=O)CCS(=O)(=O)c2cc3c(cc2Cl)NC(=O)CO3)cc1OC`, the Potency is 10 µM (active).

On to `CCOC(=O)c1nn(-c2ccccc2F)c2nc(Nc3ccccc3)cc(=O)n12`, for which the “activity, positive = growth rescue” value was 19.8%.

Turning to `Cc1cccc(N=C2NC(=O)/C(=C/c3cn(C)c4ccccc34)S2)c1`, the Potency was 15.8 µM (active). Consider `Cc1[nH]n(-c2ccc([N+](=O)[O-])cc2)c(=O)c1C=NCCN1CCN(C(=O)c2ccccc2F)CC1`, for which the “activity, positive = growth rescue” value was -15%. The same measure, in the same setting: next, `O=c1oc2ccccc2cc1-c1cn(-c2ccccc2)c(=S)[nH]1`: -4.67%; `CC1CN(C(=S)Nc2ccccc2F)CC(C)O1` (stereo unspecified): 0.954%. Still for that read-out and setting: next, `O=C(NN1C(=O)C2C3C=CC(C3)C2C1=O)c1ccco1` (stereo unspecified): 15%. Consider `CN1CCN(C2=NCCO2)CC1`, for which the “activity, positive = growth rescue” value was -0.788%. On the same count and under the same terms, under `Cc1ccc(SCc2c(C(=O)N/N=C/C3CC=CCC3)nnn2-c2nonc2N)cc1` (stereo unspecified) stands 0.713%; under `CC(C)Cc1nnc(NC(=O)CCC(=O)Nc2ccc3cn[nH]c3c2)s1`, -0.296%; under `COc1ccc(NC(=O)C2CCC(CNS(=O)(=O)c3csc(C(N)=O)c3)CC2)cc1OC` (stereo unspecified), 2.32%. As to `Cc1cc(C)nc(N/N=C/c2c(CO)cnc(C)c2O)n1`, the “activity, positive = growth rescue” value is 0.145%. With `CCc1ccc(-c2nn(-c3ccccc3)cc2CSC(=N)N)cc1`, the “activity, positive = growth rescue” value was 14.6%. Still for that read-out and setting: next, `O=C(CCN1C(=O)C2C3C=CC(C3)C2C1=O)Oc1ccc2ccccc2c1` (stereo unspecified): 0.162%. For the compound `CCOCCCNC(=O)C(NC(=O)c1ccc(=O)[nH]c1)c1ccc(Cl)cc1` (stereo unspecified), the “activity, positive = growth rescue” value is 1.05%. Take `CC(NC(=S)Nc1ccccc1)C1COc2ccccc2O1` (stereo unspecified): the Potency was 10 µM (active). `O=C(CCc1nnc(CCCCc2ccccc2)o1)NC(c1cccnc1)C(F)(F)F` (stereo unspecified): the “activity, positive = growth rescue” value was 0.42%. Still for that read-out and setting: next, `COc1cccc(C(CC(=O)NCCN2CCOCC2)NS(=O)(=O)c2ccc(C)cc2)c1OC` (stereo unspecified): 2.49%; `COc1ccccc1C(=O)NN1C(=O)C2C3C=CC(O3)C2C1=O` (stereo unspecified): 4.73%; `COc1cc(C(=O)N/C(=C\c2cn(C)c3ccccc23)C(=O)N2CCOCC2)cc(OC)c1OC`: -0.452%.

`Cn1c(SCC(=O)NC2CCCCC2)nnc1-c1cc2ccccc2o1`: the Potency is 10 µM (active). As to `Cc1nc(-c2ccc(Cl)cc2)sc1C(=O)CBr`, the “activity, positive = growth rescue” value is -22%. The same measure, in the same setting: next, `Cc1ccc(S(=O)(=O)n2cccc2CO)cc1`: 1.41%.

Turning to `COc1cccc(NC(=O)c2ccccc2N(Cc2ccccc2)S(C)(=O)=O)c1`, the “activity, positive = growth rescue” value was 4.18%. With `CC(=O)NC(c1cccs1)c1cc(Br)c2cccnc2c1O` (stereo unspecified), the “activity, positive = growth rescue” value is -0.691%. For `O=C(c1ccco1)N1CCN(CC(=O)N(C2CCCCC2)C2CCS(=O)(=O)C2)CC1` (stereo unspecified), the “activity, positive = growth rescue” value is 0.872%.
